Drawing on ChEMBL document CHEMBL1961873, “Compounds: GSK PKIS; Assays: Nanosyn kinase panel” (2012), this text covers inhibition for 17 compounds.

For test [1], the target named is RAF proto-oncogene serine/threonine-protein kinase (Homo sapiens) (UniProt P04049). The following applies: at 1 µM.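 Also: values are the mean percent inhibition of CRAF.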
Test [2] has as its target T1, Interleukin-1 receptor-associated kinase 4 (Homo sapiens) (UniProt Q9NWZ3).
T1 sequence (whole entry): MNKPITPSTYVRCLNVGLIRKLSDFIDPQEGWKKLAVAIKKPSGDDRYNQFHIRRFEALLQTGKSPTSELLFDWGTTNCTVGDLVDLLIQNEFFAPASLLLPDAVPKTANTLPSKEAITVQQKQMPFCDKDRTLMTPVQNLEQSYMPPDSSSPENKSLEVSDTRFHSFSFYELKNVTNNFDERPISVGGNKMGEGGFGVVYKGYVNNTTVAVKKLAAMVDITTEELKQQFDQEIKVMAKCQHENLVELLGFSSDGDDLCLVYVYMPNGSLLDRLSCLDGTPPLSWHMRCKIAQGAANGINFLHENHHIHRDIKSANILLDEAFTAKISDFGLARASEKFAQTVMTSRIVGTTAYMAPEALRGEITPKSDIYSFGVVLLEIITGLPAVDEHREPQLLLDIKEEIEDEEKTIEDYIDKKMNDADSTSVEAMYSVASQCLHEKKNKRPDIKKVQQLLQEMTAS
The settings on record: at 0.1 µM.

The target in test [3] is T1, Interleukin-1 receptor-associated kinase 4 (Homo sapiens). The settings on record: at 1 µM.
Test [4] concerns the target Leucine-rich repeat serine/threonine-protein kinase 2 (Homo sapiens) (UniProt Q5S007). The following applies: at 0.1 µM.
The target is the same in test [5]. The following applies: at 1 µM.
The test system of test [6] is Leucine-rich repeat serine/threonine-protein kinase 2 (Homo sapiens), Q5S007 [G2019S]. The following applies: at 0.1 µM.
Test [7] shares this test system. The following applies: at 1 µM.

Sequence of Leucine-rich repeat serine/threonine-protein kinase 2 (Homo sapiens), Q5S007 [G2019S] (Q5S007 whole entry G2019S): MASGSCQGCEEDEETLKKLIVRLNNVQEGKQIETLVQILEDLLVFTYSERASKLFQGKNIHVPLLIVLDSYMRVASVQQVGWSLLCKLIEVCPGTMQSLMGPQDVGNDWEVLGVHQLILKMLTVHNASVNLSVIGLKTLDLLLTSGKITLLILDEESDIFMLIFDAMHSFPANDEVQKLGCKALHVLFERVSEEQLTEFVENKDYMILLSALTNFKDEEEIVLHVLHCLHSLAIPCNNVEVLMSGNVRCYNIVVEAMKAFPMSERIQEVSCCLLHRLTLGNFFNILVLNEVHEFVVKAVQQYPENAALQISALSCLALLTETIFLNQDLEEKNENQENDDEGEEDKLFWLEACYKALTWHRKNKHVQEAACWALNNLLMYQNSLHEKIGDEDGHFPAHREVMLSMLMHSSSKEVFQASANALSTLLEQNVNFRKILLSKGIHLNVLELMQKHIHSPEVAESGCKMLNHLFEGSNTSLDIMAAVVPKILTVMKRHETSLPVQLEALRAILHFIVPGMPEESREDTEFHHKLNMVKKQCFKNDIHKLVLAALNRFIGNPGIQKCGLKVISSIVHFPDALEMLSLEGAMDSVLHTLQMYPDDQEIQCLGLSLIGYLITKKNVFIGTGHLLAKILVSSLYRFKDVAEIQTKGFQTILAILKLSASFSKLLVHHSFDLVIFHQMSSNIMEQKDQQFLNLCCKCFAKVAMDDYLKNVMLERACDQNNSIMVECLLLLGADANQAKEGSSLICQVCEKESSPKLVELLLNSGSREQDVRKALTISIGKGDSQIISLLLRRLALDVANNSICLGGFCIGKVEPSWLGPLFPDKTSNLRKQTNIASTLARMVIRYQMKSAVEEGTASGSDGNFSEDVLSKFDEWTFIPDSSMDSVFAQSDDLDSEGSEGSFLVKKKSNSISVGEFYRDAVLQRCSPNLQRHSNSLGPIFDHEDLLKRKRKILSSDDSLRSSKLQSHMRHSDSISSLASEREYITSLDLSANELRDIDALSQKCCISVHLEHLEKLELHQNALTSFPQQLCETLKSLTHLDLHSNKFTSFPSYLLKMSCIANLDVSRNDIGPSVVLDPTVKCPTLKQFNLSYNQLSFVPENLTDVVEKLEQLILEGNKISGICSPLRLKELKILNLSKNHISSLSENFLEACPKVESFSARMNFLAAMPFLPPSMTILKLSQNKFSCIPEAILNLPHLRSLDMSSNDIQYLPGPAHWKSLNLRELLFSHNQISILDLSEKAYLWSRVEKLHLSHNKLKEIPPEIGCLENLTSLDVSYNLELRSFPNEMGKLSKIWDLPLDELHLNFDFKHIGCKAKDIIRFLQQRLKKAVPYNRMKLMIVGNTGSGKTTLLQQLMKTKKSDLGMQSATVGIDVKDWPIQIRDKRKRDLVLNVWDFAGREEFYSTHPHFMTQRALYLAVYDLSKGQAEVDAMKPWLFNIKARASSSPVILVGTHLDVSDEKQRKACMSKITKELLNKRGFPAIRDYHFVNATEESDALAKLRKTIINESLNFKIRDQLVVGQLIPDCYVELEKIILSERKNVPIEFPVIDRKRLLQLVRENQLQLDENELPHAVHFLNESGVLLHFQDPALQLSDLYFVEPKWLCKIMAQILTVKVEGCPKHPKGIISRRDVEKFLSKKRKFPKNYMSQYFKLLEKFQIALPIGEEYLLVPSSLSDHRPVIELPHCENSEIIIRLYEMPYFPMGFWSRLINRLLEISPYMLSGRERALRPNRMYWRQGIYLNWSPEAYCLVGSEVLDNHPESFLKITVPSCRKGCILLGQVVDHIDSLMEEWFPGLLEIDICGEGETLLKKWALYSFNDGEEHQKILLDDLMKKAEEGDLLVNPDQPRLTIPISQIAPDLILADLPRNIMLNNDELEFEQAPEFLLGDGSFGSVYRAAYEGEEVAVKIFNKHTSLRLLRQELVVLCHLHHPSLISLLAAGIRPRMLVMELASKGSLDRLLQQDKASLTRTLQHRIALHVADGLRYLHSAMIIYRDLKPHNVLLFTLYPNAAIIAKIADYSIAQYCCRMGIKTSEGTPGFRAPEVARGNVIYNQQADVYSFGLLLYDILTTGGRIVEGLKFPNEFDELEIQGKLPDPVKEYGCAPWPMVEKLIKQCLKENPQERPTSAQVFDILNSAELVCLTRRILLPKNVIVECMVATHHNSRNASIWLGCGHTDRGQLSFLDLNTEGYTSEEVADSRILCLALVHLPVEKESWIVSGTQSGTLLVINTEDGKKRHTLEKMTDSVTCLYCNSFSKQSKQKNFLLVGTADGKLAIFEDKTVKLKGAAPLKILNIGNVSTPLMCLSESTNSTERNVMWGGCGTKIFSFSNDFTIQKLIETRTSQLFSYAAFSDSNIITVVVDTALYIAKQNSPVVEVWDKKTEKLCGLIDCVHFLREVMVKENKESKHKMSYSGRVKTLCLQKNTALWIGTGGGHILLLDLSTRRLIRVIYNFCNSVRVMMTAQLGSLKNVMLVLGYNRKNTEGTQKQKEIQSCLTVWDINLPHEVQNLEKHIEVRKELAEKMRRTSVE
Sequence of Leucine-rich repeat serine/threonine-protein kinase 2 (Homo sapiens) (Q5S007 whole entry): as the sequence (Q5S007 whole entry G2019S) above, with S2019G counted along it
Sequence of RAF proto-oncogene serine/threonine-protein kinase (Homo sapiens) (P04049 whole entry): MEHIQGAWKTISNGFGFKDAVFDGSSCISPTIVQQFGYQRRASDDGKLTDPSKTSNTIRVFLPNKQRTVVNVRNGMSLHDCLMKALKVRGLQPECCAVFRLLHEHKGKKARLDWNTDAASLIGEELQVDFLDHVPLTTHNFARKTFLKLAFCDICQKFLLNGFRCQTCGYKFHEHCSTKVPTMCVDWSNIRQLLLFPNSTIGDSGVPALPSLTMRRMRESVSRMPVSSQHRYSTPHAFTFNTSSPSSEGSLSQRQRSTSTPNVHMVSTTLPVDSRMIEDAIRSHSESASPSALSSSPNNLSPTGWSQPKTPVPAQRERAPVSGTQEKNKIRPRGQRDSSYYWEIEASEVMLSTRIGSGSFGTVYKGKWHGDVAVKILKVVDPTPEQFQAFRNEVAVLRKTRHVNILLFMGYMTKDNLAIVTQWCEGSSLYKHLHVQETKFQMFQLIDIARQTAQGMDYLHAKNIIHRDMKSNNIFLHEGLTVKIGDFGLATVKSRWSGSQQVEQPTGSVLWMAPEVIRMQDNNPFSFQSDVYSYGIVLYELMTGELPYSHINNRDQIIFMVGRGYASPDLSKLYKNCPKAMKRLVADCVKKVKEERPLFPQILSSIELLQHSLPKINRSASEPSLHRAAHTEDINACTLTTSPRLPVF

As usually defined, the inhibition is the relative decrease from the control value, in per cent. For `CS(=O)(=O)CCNCc1ccc(-c2ccc3ncnc(Nc4ccc(OCc5cccc(F)c5)c(C(F)(F)F)c4)c3c2)o1`, the inhibition in test [1] amounted to 12.1%; in test [2] it was 4.38%; in test [3], 1.89%; in test [4], 0.82%; in test [5] it was 1.68%; in test [6], 3.39%. The inhibition in test [7] was found to be 2.93%.

Consider `Fc1cccc(COc2ccc(Nc3ncnc4cc(-c5ccc[nH]5)sc34)cc2Cl)c1`, for which the inhibition in test [1] is 1.43%; in test [2], 7.16%; in test [3], 1.69%; in test [4], -4.42%; in test [5], -3.46%; in test [6], -1.54%. In addition, the inhibition in test [7] is 0.39%.

On to `CC1=C(C(=O)Nc2ccc3[nH]ncc3c2)C(c2ccc(F)cc2)NC(=O)N1` (stereo unspecified), for which the inhibition in test [1] is -2.67%; in test [2], 2.07%; in test [3] it was 0.77%; in test [4], 2.24%; in test [5], 5.08%; in test [6], 3.81%. The inhibition in test [7] was found to be 14.8%.

`CCc1cccc(NC(=O)Nc2ccc(Oc3ccc4nc(NC(=O)OC)[nH]c4c3)cc2)c1`: the inhibition is 4.58% in test [1]; 0.53% in test [2]; 1.04% in test [3]; 9.23% in test [4]; 8.78% in test [5]; 5.51% in test [6]. The inhibition in test [7] is 8.2%.

For `Cn1cc(C=C2C(=O)Nc3cccnc32)c2ccccc21`, the inhibition in test [2] worked out at 6.41%; in test [3], 5.04%; in test [4], 8.55%; in test [5] it was 20.8%; in test [6] it was 15%; in test [7], 55.4%.

Turning to `COc1cc2ncn(-c3cc(OCc4ccccc4C(F)(F)F)c(C(N)=O)s3)c2cc1OC`, the inhibition in test [1] was -0.64%; in test [2], 1.2%; in test [3], 1.85%; in test [4], 1.63%; in test [5], 16.1%; in test [6], 5.35%. Further, the inhibition in test [7] came to 40.1%.

Take `NCc1ccc(-c2nc(-c3ccc(Cl)c(O)c3)c(-c3ccncc3)[nH]2)cc1`: the inhibition turned out to be 76.6% in test [1]; 3% in test [2]; 0.37% in test [3]; 1.04% in test [4]; 1.56% in test [5]; 1.02% in test [6]. For the same compound, the inhibition in test [7] amounted to 4.61%.

Turning to `NS(=O)(=O)c1ccc(N/N=C2\C(=O)Nc3ccc(C(=O)NCCc4c[nH]cn4)cc32)cc1`, the inhibition in test [2] is -1.81%; in test [3] it was 2.08%; in test [4] it was 10.3%; in test [5], 16.9%; in test [6], 15.3%; in test [7], 50%.

For the compound `CCn1c(-c2nonc2N)nc2c(C#CC(C)(C)O)nc(OC[C@@H](N)c3ccccc3)cc21`, the inhibition in test [1] was 3.8%; in test [2] it was -2.13%; in test [3] it was 0.37%; in test [4] it was 2.04%; in test [5], 8.46%; in test [6], 2.34%. Also, in test [7], the inhibition was 19.7%.

Consider `CS(=O)(=O)CCN(CC#N)Cc1ccc(-c2ccc3ncnc(Nc4ccc(OCc5cccc(F)c5)c(Cl)c4)c3c2)o1`, for which the inhibition in test [1] is -3.46%; in test [2] it was 0.21%; in test [3], 0.75%; in test [4], -6.54%; in test [5], -8.08%; in test [6], -3.2%. The inhibition in test [7] is -2.31%.

Consider `Cc1cccc(-c2n[nH]cc2-c2ccc3ncccc3n2)n1`, for which the inhibition amounted to 1.85% in test [2]; 0.21% in test [3]; 1.67% in test [4]; 10.1% in test [5]; 2.43% in test [6]; 10.6% in test [7].

For the compound `Nc1ncnc2occ(-c3ccc(NC(=O)Nc4cccc(C(F)(F)F)c4)cc3)c12`, the inhibition was -2.58% in test [1]; 2.03% in test [2]; 2.34% in test [3]; 17.1% in test [4]; 57.9% in test [5]; 13.1% in test [6]. In addition, in test [7], the inhibition worked out at 42.8%.

For the compound `COc1cccc(-n2ncc3c(N/N=C/c4cccc(F)c4)ncnc32)c1`, the inhibition in test [1] is -6.84%; in test [2], 3.28%; in test [3], 1.56%; in test [4], -3.46%; in test [5], -0.49%; in test [6], 0.79%. Also, the inhibition in test [7] is 2.23%.

For `CCn1c(-c2nonc2N)nc2c(N3CCCC3)nccc21`, the inhibition is -1.43% in test [1]; 1.9% in test [2]; -0.28% in test [3]; -2.19% in test [4]; 2.91% in test [5]; 0.77% in test [6]. Moreover, in test [7], the inhibition came to 1.57%.

In the case of `Cc1nn(C)c2cc(N(C)c3ccnc(Nc4cccc(S(N)(=O)=O)c4)n3)ccc12`, the inhibition amounted to 3.83% in test [1]; 2.51% in test [2]; 6.18% in test [3]; 1.65% in test [4]; 7% in test [5]; 4.07% in test [6]. Besides, the inhibition in test [7] worked out at 12.3%.

Turning to `O=C1NC(=O)C(c2ccccc2Cl)=C1Nc1cccc(O)c1`, the inhibition in test [1] is -0.43%; in test [2], -2%; in test [3] it was 1.87%; in test [4] it was 4.27%; in test [5], 13.2%; in test [6], 3.28%. Moreover, the inhibition in test [7] amounted to 14.6%.

With `Cc1ccc(C(=O)NC2CCCCC2)cc1-c1ccc(C(=O)NCC2CC2)cc1`, the inhibition in test [1] was 0.13%; in test [2], -1.27%; in test [3], 1.67%; in test [4], 6.21%; in test [5], 6.84%; in test [6], 3.47%. Besides, the inhibition in test [7] is 3.31%.
